# Columns and labels:
# Type in all cases: functional
# [1] = target: Solute carrier family 2, facilitated glucose transporter member 1 (Homo sapiens) (UniProt P11166); assay: ST_JUDE_LEISH: Cytotoxicity at 2uM final concentration against transgenic Leishmania Mexicana promastigotes LmGLUT1 that are glucose transport deficient and complemented with the human glucose transporter GLUT1. Activity is measured by DNA content using SYBR green in vitro
# [2] = target: Hexose transporter 1 (Plasmodium falciparum) (UniProt O97467); assay: ST_JUDE_LEISH: Cytotoxicity at 2uM final concentration against transgenic Leishmania Mexicana promastigotes LmPfHT that are glucose transport deficient and complemented with the Plasmodium falciparum hexose transporter. Activity is measured by DNA content using SYBR green in vitro
# [3] = target: Glucose transporter (Leishmania mexicana) (UniProt O61059); assay: ST_JUDE_LEISH: Cytotoxicity at 2uM final concentration against transgenic Leishmania Mexicana promastigotes LmGT2 that are glucose transport deficient and complemented with the L. Mexicana glucose transporter 2. Activity is measured by DNA content using SYBR green in vitro
# Chain of Solute carrier family 2, facilitated glucose transporter member 1 (Homo sapiens) (P11166 whole entry): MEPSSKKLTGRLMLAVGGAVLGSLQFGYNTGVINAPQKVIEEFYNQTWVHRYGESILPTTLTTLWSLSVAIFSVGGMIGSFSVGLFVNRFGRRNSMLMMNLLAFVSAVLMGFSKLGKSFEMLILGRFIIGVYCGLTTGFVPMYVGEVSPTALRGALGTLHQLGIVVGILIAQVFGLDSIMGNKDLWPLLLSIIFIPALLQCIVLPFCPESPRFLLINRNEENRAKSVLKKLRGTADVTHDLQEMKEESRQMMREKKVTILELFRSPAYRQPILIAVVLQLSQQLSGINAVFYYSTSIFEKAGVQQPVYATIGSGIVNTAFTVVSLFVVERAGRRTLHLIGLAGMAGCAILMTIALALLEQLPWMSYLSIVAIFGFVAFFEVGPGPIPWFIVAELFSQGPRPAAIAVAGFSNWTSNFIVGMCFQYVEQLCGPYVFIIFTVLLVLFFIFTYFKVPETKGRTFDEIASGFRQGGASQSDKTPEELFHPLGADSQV
Compound,inhibition [1],inhibition [2],inhibition [3]
CS(=O)(=O)Nc1cccc(-c2cnc3[nH]cc(-c4ccc(CN)cc4)c3c2)c1,4.62%,4.04%,3.33%
N=C(N)NC(=O)Nc1cc(Cl)c(F)c(Cl)c1,3.91%,4.24%,0.63%
COc1ccc2[nH]c(-c3ccccc3)cc(=NN=Cc3ccncc3)c2c1,3.48%,3.17%,5.54%
COc1cccc2c(N/N=C/c3ccccc3[N+](=O)[O-])ccnc12,4.82%,5.71%,3.87%
CCc1sc(N2CCC(C)CC2)nc1C(=O)Nc1ccc(F)cc1C(F)(F)F,2.29%,3.34%,0.26%
O=C(NC1CCCCN(Cc2ccccc2O)C1)c1cc(F)cc(F)c1 (configuration not stated),4.28%,5.08%,3.51%
Cc1ccc2c(c1[N+](=O)[O-])N=NCC2Oc1ccccc1 (configuration not stated),10.8%,9.1%,10.6%
FC(F)(F)c1cccc(N=C(S)NN=Cc2ccccn2)c1,-0.57%,4.7%,1.52%
Cc1cccc(CNc2nc(C)cc(NCCC(=O)Nc3ccccc3)n2)c1,10.3%,11.3%,5.57%
Cc1cc(=O)[nH]c(-n2nc(C)cc2NC(=O)C(c2ccccc2)c2ccccc2)n1,20.5%,29.6%,6.5%
CCN1CCN(Cc2ccc3nc(-c4cc(C)n(Cc5cc(Cl)ccc5OCc5ccccc5)n4)[nH]c3c2)CC1,3.5%,3.38%,-0.3%
O=C(CCCCCNC(=O)c1ccc(O)c(-c2cccc(C(F)(F)F)c2)c1)NCCN1CCCCC1,5.39%,4.36%,0.5%
CC(=O)Nc1cccc(Nc2c3ccccc3nc3ccccc23)c1,1.69%,3.82%,0.54%
COc1cccc(OC)c1C(=O)N1CCC2(CC1)C(=O)N(CC(=O)NC1CCCCC1)CN2c1ccccc1,0.35%,4.45%,3.89%
COC(=O)c1sc2ccccc2c1NC(=O)c1ccc(C)c(C)c1,5.3%,4.87%,5.56%
CN1CCN(Cc2nc(-c3ccc4c(Nc5ccc(Oc6ccccc6)cc5)ccnc4c3)cs2)CC1,2.66%,2.64%,1.74%
Nc1cc(/C=C/c2ccc([N+](=O)[O-])o2)nc2ccccc12,104%,104%,101%

Compound,inhibition [1],inhibition [2],inhibition [3]
COc1ccc(-c2ccc(NC(=O)c3cccc(Cl)c3)cc2)cc1CN1CCC(O)CC1,14.6%,15.5%,12.4%
O=C(N[C@@H](CC1CCCCC1)C(=O)NCCc1ccc(Cl)c(Cl)c1)c1ccc(O)c(-c2ccc(Cl)c(Cl)c2)c1,0.23%,0.3%,1.25%
Cc1[nH]c(C)c(-c2ccc(Oc3ccc(Cl)cc3)cc2)c(=O)c1Cl,2.75%,2.92%,1.25%
CN(C)Cc1ccc(-c2ccc(NC(=O)c3ccc4c(=O)n(Cc5ccoc5)cnc4c3)cc2)cc1,1.36%,1.35%,-0.37%
Cc1nc(N/C(N)=N/C(=O)NC2CCCCC2)nc2ccccc12,7.72%,5.72%,6.66%
COc1cccc(Nc2nccc(NCC(O)c3ccc(C(F)(F)F)cc3)n2)c1 (configuration not stated),7.45%,8.55%,2.75%
Cc1ccc2nc3c(cc(C(=O)NCCc4ccccc4)c(=N)n3CCCOC(C)C)c(=O)n2c1,-0.01%,0.31%,-1.76%
c1ccc(CNc2cc(-c3ccccn3)nc(-c3ccccn3)n2)cc1,24.5%,4.72%,8.35%
CSc1sc(NC(=O)Nc2cccc(C(F)(F)F)c2)cc1C#N,1.55%,1.51%,1.15%
COc1ccc(-c2cccc(NC(=O)c3ccc(C#N)cc3)c2)cc1CNC(C)C,8.59%,6.99%,8.32%
CCc1ccccc1N1CCN(CCCC(=O)c2ccc(NC(=O)c3ccc(Cl)cc3)cc2)CC1,3.6%,3.75%,4.09%
O=C(Nc1cccc(-c2ccc(CN3CCCC3)cc2)c1)c1cccc(F)c1,-0.49%,1.18%,0.62%
Cc1ccccc1Nc1nc(NCc2ccccc2)nc2ccccc12,14.9%,10.9%,5.77%
CS(=O)(=O)CCNCc1ccc(-c2cc3c(Nc4ccc(OCc5cccc(F)c5)c(Cl)c4)ncnc3s2)[nH]1,0.33%,0.24%,0.92%
C[C@@H](COc1ccccc1)NCC(O)c1ccc([N+](=O)[O-])c(OCc2ccccc2)c1 (some centres not stated),0.54%,0.96%,0.1%
Cc1cc(N[C@@H](Cc2ccccc2)C(=O)NCc2cccc(F)c2)nc(NCC2CCCCC2)n1,-0.17%,2.51%,-1.9%
CCNc1cc(C(=O)N[C@@H](Cc2ccccc2)[C@H](O)CNC2(CCC(C)C)CC2)cc(N2CCCCS2(=O)=O)c1,-1.85%,-0.04%,-0.78%
